# Source: PubChem BioAssay
# FMDV inh: High Throughput Screening for Foot and Mouth Disease Virus Antivirals. FMDV antiviral cell-based qHTS. Potency, µM (top dose mostly 57.9 µM), hits mostly inhibitors. hit rate 1.2% among 410,000; calls by dose curve; tested in HEK293T cells; further: read-out not given here; nearly all actives have a fitted effect of over 45% in size
# Lassa entry inh: qHTS for Inhibitors of binding or entry into cells for Lassa Virus; Lassa virus pseudotype entry inhibition, cell reporter; hit rate 1.2% among 300,000; Potency, µM (top dose mostly 37.9 µM), actives largely listed as inhibitors; calls by dose curve; tested in HEK293 cells; further: nearly all actives have a fitted effect of over 50% in size
# Shiga inhibitor: A qHTS for Small Molecule Inhibitors of Shiga Toxin; inhibition, % at 38.7 µM; Vero cells, Shiga toxin protein synthesis inhibition reporter; hit rate 9.2% among 290,000; AID 2315, 2010; in the data active means inhibition mostly above about 28%, no sharp cut-off; inactive means mostly below about 43%
# HCV inhibitor: qHTS Assay for Inhibitors of Hepatitis C Virus (HCV); Huh7.5.1 HCVcc-Cre infection, luciferase reporter, 44 h; Potency, µM (series often up to 41.8 µM), actives largely listed as inhibitors; hit rate 3.4% among 340,000; AID 651820, 2012; active means well fitted inhibition curve with a large enough effect; inconclusive means small, poorly fitted or top-dose-only effect, or another doubt; inactive means no such curve, though single readings can be large or run the other way
#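 Compounds are dispensed onto cells plated 4 h earlier at 1,000 per well, with HCVcc-Cre virus (about 0.5 moi) added next. Following 44 h of culture, luminescent signal is measured for 15 sec after 15 min with substrate at room temperature.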
# CHX counter: Cycloheximide Counterscreen for Small Molecule Inhibitors of Shiga Toxin; cell reporter, cycloheximide protein synthesis inhibition counterscreen; max response, %; hit rate 12% among 300,000; AID 2314, 2010; in the data active means max response mostly above about 13%, no sharp cut-off; inactive means mostly below about 14%; further: read at 38.3 µM for the half of the compounds with a filed dose
# MARV entry inh: qHTS for inhibitors of binding or entry into cells for Marburg Virus | Marburg virus pseudotyped entry inhibition, cell reporter | Potency, µM (top dose mostly 37.8 µM), hits mostly inhibitors | hit rate 1.8% among 300,000 | AID 540276, 2011; calls by dose curve; tested in HEK293 cells
# A number is an active result; - = inactive; ? = inconclusive; . = no result shown; + = active, no number. Compounds with a hit are over-represented: about 13% of the library has one in this group of screens.
SMILES,FMDV inh,Lassa entry inh,Shiga inhibitor,HCV inhibitor,CHX counter,MARV entry inh
N#CCc1nc(CSc2nc3ccccc3s2)cs1,-,-,87.2,-,58.3,-
COc1c2c(nc3occc13)C(CC=C(C)C)(OC)C(O)CC2 (stereo not given),-,-,-,-,-,-
COc1cc(/C=N/N=C2/C(=O)Nc3ccccc32)ccc1O,-,-,-,-,23,?
O=C1CCC(C(=O)O)(c2ccccc2)C1 (stereo not given),.,.,-,.,-,-
COc1cccc(Nc2ncnc3c2cnn3-c2cccc(C)c2)c1,-,-,78,?,27,-
Cc1ccc(C(=O)Nc2ccc3nccnc3c2)cc1,-,?,48,-,24,?
CC(C)C(N)C(=O)NC(Cc1c[nH]c2ccccc12)C(=O)O (stereo not given),-,.,.,.,.,.
CC1=Nc2ccccc2N=C(NC(=O)/C=C/C(=O)O)C1c1ccccc1 (stereo not given),-,?,77,-,40,?
Cc1ccc(-c2nn(CCC(=O)NC(C)C)c(=O)c3ccccc23)cc1,-,-,-,-,-,-
COc1ccc(-c2cc(C(F)(F)F)n3nc(C(=O)NCCCN4CCOCC4)cc3n2)cc1,-,-,-,11.2µM,-,-
Cc1ccc(OCC(O)CN2CCCC2)cc1 (stereo not given),-,-,-,-,-,-
CCOc1ccc2c(c1)sc(=NC(=O)C1CC1)n2C,.,-,61.8,-,39.3,-
CCn1c(C)nc2cc(C(=O)NNC(=S)Nc3ccc(Cl)cc3Cl)ccc21,-,-,-,-,16,-
COCCN1Cc2cccc(C(=O)Nc3ccc(-c4nc5ccccc5[nH]4)cc3)c2C1=O,-,-,-,-,11.5,?
CCN1C(=O)c2cccc3c(S(=O)(=O)N4CCNCC4)ccc1c23,-,.,.,-,.,.
CC1(c2ccc3c(c2)OCCCO3)NC(=O)N(CC(=O)NCCc2ccc(F)cc2)C1=O (stereo not given),-,.,.,.,.,.
O=C(Nc1cc(Cl)ccc1N1CCOCC1)c1ccc(Br)o1,-,-,65,-,69,-
COc1ccc(Nc2nc(-c3ccc4c(c3)NC(=O)CO4)cs2)cc1,?,?,127.9,-,26.7,-
COc1cc(OC)cc(-c2nc(-c3cccc(C)c3)no2)c1,-,-,.,.,.,?
c1ccc(N2CCN(C3CCSC3)CC2)cc1 (stereo not given),-,-,-,-,-,-
O=S(=O)(Nc1ccc(Cc2ccncc2)cc1)c1ccc(Cl)cc1,-,?,-,11µM,-,?
CC(=O)O[C@]1(C(C)=O)CCC2C3CCC4=C/C(=N/OCC(=O)O)CC[C@]4(C)C3CC[C@@]21C (stereo not given in full),-,.,-,-,-,.
CCOc1ccc(NC(=O)C2Cc3ccccc3CN2S(=O)(=O)CC)cc1 (stereo not given),-,-,-,-,-,-
O=C(c1cc(-c2ccccc2O)on1)N1CCc2ccccc2C1,-,.,-,-,25,.
Cc1cccc(C)c1Nc1nnc(SCc2nc3ccccc3s2)s1,-,-,-,-,49.7,?
SMILES,FMDV inh,Lassa entry inh,Shiga inhibitor,HCV inhibitor,CHX counter,MARV entry inh
Cc1ccc(-c2nc(CS(=O)(=O)CC(=O)NCCCN(Cc3ccccc3)C(C)C)c(C)o2)cc1,-,.,-,10µM,-,.
CCc1ccc2nc(N(CCCN(C)C)C(=O)c3ccc(S(=O)(=O)N4CCCC4)cc3)sc2c1,-,.,-,?,-,.
Cc1nonc1C1CCCN1C(=O)c1cc(COc2ccc(F)cc2F)on1 (stereo not given),-,-,103,-,41,-
COCCN1C=C(C(=O)OC)C(c2cc(Br)c(OC)c(OC)c2)C(C(=O)OC)=C1,-,11µM,-,-,-,-
O=S(=O)(Nc1ccccc1)c1ccc(NS(=O)(=O)c2c(F)cccc2F)cc1,-,-,-,-,-,-
COC(=O)Nc1nnc(-c2ccccc2OC)s1,-,?,74,-,38,?
CCc1cccc(NC(=O)CN(C)S(=O)(=O)c2cccs2)c1,-,-,71,-,24,-
CCOC(=O)c1cn(-c2ccccc2)nc1-c1cccnc1,-,-,50.2,10µM,36.6,?
COc1ccc(Cl)cc1NC(=O)C1CC(c2c(F)cccc2Cl)=NO1 (stereo not given),-,.,-,?,-,.
C/C(=N\NC(=O)c1cccnc1)c1ccc(Br)cc1,-,-,-,-,16,-
COC(=O)c1ccc2c(=O)n(CCCCCC(=O)N3CCN(c4ccccc4)CC3)c(=O)[nH]c2c1,11µM,?,-,10µM,-,?
COc1ccc(C(=O)NCCCNC(=O)c2cc3ccccc3[nH]2)cc1OC,-,.,-,-,-,.
CC(C)C(=O)OCC(=O)NCc1ccccc1Cl,-,-,-,-,29.2,-
Cn1cc(Cl)c(/C(N)=N/OC(=O)c2ccccc2C(F)(F)F)n1,-,.,91.1,-,50.4,.
CCN(CC)C(=O)C1=C(C)N(CCCN2CCCC2=O)C(=O)C(CC(=O)NCc2cccc3ccccc23)C1 (stereo not given),-,.,.,.,.,.
Cc1cc(C)n(-c2nc3ccccc3c(=O)n2OCC(=O)OCc2ccccc2)n1,-,?,-,?,15,?
COC(=O)CN1C(=O)[C@H]2[C@@H](/C=C/c3ccccc3)N3C(=O)CN(Cc4ccccn4)C(=O)[C@@]3(Cc3ccccc3)[C@H]2C1=O,-,.,.,-,.,.
Oc1cccnc1Sc1cccc(C(F)(F)F)c1,-,-,.,-,.,-
COc1ccc(-n2c(-c3ccc(Cl)cc3)c[n+]3c2CCCCC3)cc1,-,.,-,-,-,-
Cc1ccc(C2=N/C(=C/c3cccs3)C(=O)N2Nc2ccccc2)cc1,-,-,-,11µM,-,?
O=C(N/N=C/c1cccc(F)c1)c1cc(-c2ccco2)nc2ccccc12,-,-,86,?,71,?
O=C(Nc1cccc(-c2cn3ccccc3n2)c1)c1ccccc1,-,-,57,-,34,?
Cn1c(=NC(=O)C2CCCCC2)sc2cc([N+](=O)[O-])ccc21,-,?,98.9,-,42.0,?
Cc1cc(C)c2nc(/N=C(\N)NC(=O)Nc3ccccc3)nc(C)c2c1,?,?,-,11µM,-,?
O=C1NC2(CCCCC2)C(=O)N1CCN1C(=O)c2ccccc2C1=O,-,.,-,-,-,.
SMILES,FMDV inh,Lassa entry inh,Shiga inhibitor,HCV inhibitor,CHX counter,MARV entry inh
CCOc1ccc(NCc2cc3cc(OC)ccc3[nH]c2=O)cc1,?,.,-,?,-,.
O=C(CSc1ncccc1C(=O)O)NC12CC3CC(CC(C3)C1)C2,-,-,-,-,-,-
O=S(=O)(Nc1ccc(Cc2ccncc2)cc1)c1ccc(Br)cc1,-,?,-,10µM,-,?
O=C1C2C3C=CC(CC3)C2C(=O)N1/N=C/c1ccccc1O (stereo not given),.,-,-,-,20,-
COc1cccc(C(C(=O)NC2CCCCC2)N(C(=O)c2ccccn2)c2cccnc2)c1 (stereo not given),-,-,-,-,-,-
CCN(c1cccc(C)c1)S(=O)(=O)c1c(C)[nH]c(=O)[nH]c1=O,.,-,-,-,-,-
CN(c1ccccc1)S(=O)(=O)c1ccc(NC(=O)c2ccccc2)cc1,?,?,+,?,-,-
